Measurements as given in PubChem BioAssay AID1992 (Sanford-Burnham Center for Chemical Genomics, 2009).
Out of some 50,000 compounds screened, about 350 (0.7%) were called active. No stated cut-off is given here; in the data, active means inhibition above about 60%; inactive means the rest. Only a selection was taken, and actives are over-represented in it overall.

Each compound was assayed against Dual specificity protein phosphatase 3 (Homo sapiens) (UniProt P51452) (assay: human DUSP3 activity blockers – biochemical, colorimetric, HTS, primary screen (AID 1992)). Conditions: recombinant VHR phosphatase, colorimetric substrate read-out; at 20 µM; stronger effect = higher value.
Sequence of Dual specificity protein phosphatase 3 (Homo sapiens) (P51452 whole entry, looked up): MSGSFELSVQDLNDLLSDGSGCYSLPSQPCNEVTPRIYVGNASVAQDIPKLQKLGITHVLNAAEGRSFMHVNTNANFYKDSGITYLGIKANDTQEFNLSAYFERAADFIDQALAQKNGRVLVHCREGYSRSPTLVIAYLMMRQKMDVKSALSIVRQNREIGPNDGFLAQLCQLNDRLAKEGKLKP

Structure (SMILES)	inhibition
COc1cccc(NC(=O)CN(c2cccc([N+](=O)[O-])c2)S(=O)(=O)c2ccccc2)c1	-23.4% (inactive)
COc1ccc(C(=O)Nc2ccc3oc(-c4cc(Cl)c(OC)c(Cl)c4)nc3c2)cc1OC	45.4% (inactive)
CCCCOc1ccc(/C=C2/C=C(c3ccccc3)OC2=O)cc1	21.2% (inactive)
CC1=NN(c2cccc(Cl)c2)C(=O)/C1=C\c1c(C)[nH]n(-c2ccccc2)c1=O	-29.9% (inactive)
CC1=NN(c2ccc(S(N)(=O)=O)cc2)C(=O)/C1=C\c1ccc(-c2ccc(Cl)c(C(=O)O)c2)o1	-1.9% (inactive)
O=C(Nc1cccc(Br)c1)C(=O)NC1CCCC1	-18.7% (inactive)
Cc1ccc(-c2ccc(/C=C3\Sc4ccccc4C3=O)o2)c([N+](=O)[O-])c1	-37.5% (inactive)
O=C(Nc1ncc(Br)cc1Br)c1cccc2ccccc12	101% (inactive)
COc1ccc([N+](=O)[O-])cc1NC(=O)CCc1ccccc1	-10.6% (inactive)
O=C(NCc1ccccc1)c1ccc(CN2CCN(c3ccccc3)CC2)cc1	5.6% (inactive)
Cc1ccc2c(c1)C(c1ccccc1[N+](=O)[O-])CC(=O)N2 (configuration not stated)	-4.5% (inactive)
COc1ccc(C(=O)Nc2ccc3nn(-c4ccc(C)c(Cl)c4)nc3c2)cc1[N+](=O)[O-]	-21.1% (inactive)
CC(C)c1ccc(C(=O)NC2CC2)cc1	0% (inactive)
CC(C)CN1C(=O)/C(=C/c2cccc(Oc3ccccc3)c2)SC1=S	-0.1% (inactive)
CCOC(=O)C1=C(O)CSC1=Nc1cccc(Cl)c1	-1.6% (inactive)
O=C(NCCCn1ccnc1)c1cc2c(ccc3ccccc32)oc1=O	-14.2% (inactive)
COc1cccc(N2C(=O)C=CC2=O)c1	49.6% (inactive)
COc1ccc(C=O)c2c(O)cccc12	2.1% (inactive)
CN(C)CCOC(=O)CCN1C(=O)/C(=C/c2ccc(Cl)cc2Cl)SC1=S	-1.5% (inactive)
O=C1C(=O)N(Cc2ccccc2)C2C=CC=CC12 (configuration not stated)	7.6% (inactive)
O=C1C2C(C(=O)N1/N=C/C=C/c1ccccc1)C1C=CC2C12CC2 (configuration not stated)	-11.9% (inactive)
O=C1N/C(=N\N=C\c2ccccc2O)SC1Cc1cccc(C(F)(F)F)c1 (configuration not stated)	-19.6% (inactive)
COc1ccc(N2C(=O)c3cccc4c(NC(CO)(CO)CO)ccc(c34)C2=O)cc1	-0.7% (inactive)

Structure (SMILES)	inhibition
Cc1ncc(C[n+]2csc3ccccc32)c(N)n1	23.5% (inactive)
COc1ccc(OC(C)C(=O)NCCc2nc3ccccc3[nH]2)cc1 (configuration not stated)	-9.3% (inactive)
COc1ccc(/C=C2/SC(=S)N(Cc3ccccc3)C2=O)cc1OC	-6.8% (inactive)
COc1ccc(OC)c(-n2c(O)c(C=Nc3cccc(C)c3)c(=O)[nH]c2=O)c1	-17.5% (inactive)
Cc1ccc(N2C(=O)/C(=C/N3CCOCC3)c3ccccc3C2=O)cc1	13.6% (inactive)
CCc1ccc(NC(=O)C(=O)NCCN2CCOCC2)cc1	12.8% (inactive)
O=[N+]([O-])c1ccc(OCC(O)Cn2cnc3ccccc32)cc1 (configuration not stated)	39% (inactive)
COc1ccc(C2C(C(=O)/C=C/c3ccccc3)=C(O)C(=O)N2CCCCCC(=O)O)c(OC)c1 (configuration not stated)	29.2% (inactive)
COC(=O)C1=NNC2(C)C(=O)N(c3ccccc3OC)C(=O)C12 (configuration not stated)	97% (active)
CCC(=O)N(CCC1(c2ccc(F)cc2)CCOC(C)(C)C1)Cc1ccc(OC)c(OC)c1 (configuration not stated)	-8.3% (inactive)
Cc1ccccc1NCC(=O)N/N=C\c1cc([N+](=O)[O-])cc(Br)c1O	31.8% (inactive)
CC1=NN(c2ccc(S(N)(=O)=O)cc2)C(=O)/C1=C\c1ccc(-c2cc([N+](=O)[O-])ccc2C)o1	77.1% (active)
Cc1ccc(C(=O)NCCNc2ccc([N+](=O)[O-])cc2Cl)cc1	-20.4% (inactive)
O=c1[nH]c(=S)n(-c2cccc(Cl)c2)c(O)c1/C=C1/C=CC=N1	87.4% (active)
C#CCn1cc(/C=C(/C#N)C(=O)Nc2ccc(Cl)cc2)c2ccccc21	-3.6% (inactive)
Cc1ccc(/C=C2/C=C(c3ccccc3)OC2=O)o1	74.2% (active)
COc1ccccc1OCCOc1ccc(/C=N/n2cnnc2)cc1	14.5% (inactive)
COc1ccc(/C=N/NC(=O)C2CC2)c(OC)c1OC	-32.4% (inactive)
N#C/C(=C\c1cn(CC(=O)Nc2ccccc2)c2ccccc12)C(=O)Nc1ccc(F)cc1	23.2% (inactive)
CC(C)(C)c1cc(Br)ccc1OCC(=O)Nc1ccccc1[N+](=O)[O-]	-0.7% (inactive)
CC(C)(C)c1ccc(/C=N/NC(=O)Cc2cccc3ccccc23)cc1	-3.8% (inactive)
CC(C)c1ccc(NC(=O)CN(c2ccc(Oc3ccccc3)cc2)S(C)(=O)=O)cc1	-26.4% (inactive)
O=C(Nc1cccc(O)c1)c1cccnc1	-14.8% (inactive)

Structure (SMILES)	inhibition
CC(=O)Oc1ccc(/C=C2\C=C(c3ccc(Br)cc3)OC2=O)c(OC(C)=O)c1	5.9% (inactive)
Cc1cc(C)c2nc3s/c(=C\c4ccc(N(C)C)cc4)c(=O)n3c2c1	-22.7% (inactive)
CC1(C)CC(NC(=O)c2ccccc2C(=O)O)CC(C)(C)N1	-26.8% (inactive)
COc1ccccc1NC(=O)C1=C(C)Nc2sc(C#N)c(N)c2C1c1ccco1 (configuration not stated)	4.4% (inactive)
CCOc1cccc2c1NC(C)(C)C(=S)C2=C1SC(C(=O)OC)=C(C(=O)OC)S1	-4.6% (inactive)
CCOC(=O)COc1ccc(/C=N\n2nnnc2N)cc1OC	-44.1% (inactive)
Cc1ccc(NC(=O)CC2SC(N)=NC2=O)c([N+](=O)[O-])c1 (configuration not stated)	24.8% (inactive)
Cn1/c(=N/N=C/c2cc(Br)ccc2O)sc2ccccc21	114% (active)
CC1=NN(c2ccc(S(N)(=O)=O)cc2)C(=O)/C1=C\c1ccc(-c2ccc(C(=O)OC(C)C)cc2)o1	-1.6% (inactive)
Cc1cc2c(cc1C)-c1nc3ccccc3c(=O)n1C(C)(C)C2	-9.1% (inactive)
CC1CCCC(C)C1NC1=C(Cl)C(=O)c2ccccc2C1=O (configuration not stated)	-2.5% (inactive)
Cc1ccc(C2=C/C(=C\c3cccnc3)C(=O)O2)cc1	14.8% (inactive)
COc1cccc(OCCOc2cccc(/C=C3/SC(=S)N(Cc4ccccc4)C3=O)c2)c1	112% (active)
COc1ccc(C(=O)NC2CC(C)(C)NC(C)(C)C2)cc1OC	-52.9% (inactive)
CCOC(=O)c1c(N2C(=O)C3CC(C)=C(C)CC3C2=O)sc2c1CCCC2 (configuration not stated)	-3.1% (inactive)
O=C(c1nn2c(c1Cl)NC(c1ccc(F)cc1)CC2C(F)(F)F)N1CCN(Cc2ccccc2)CC1 (configuration not stated)	-2.9% (inactive)
O=C(CSc1ccccc1C(=O)O)c1ccc(-c2ccccc2)cc1	2.1% (inactive)
CC(=Nc1cc(Cl)ccc1O)c1c(-c2ccccc2)[nH]n(-c2nc3ccccc3s2)c1=O	2.5% (inactive)
O=C1/C(=C/c2ccc(-c3ccc(Cl)cc3C(=O)O)o2)Sc2ccccc21	15.2% (inactive)
C/C(=N/NC(=O)c1ccccc1C)c1ccc(NC(=O)C(F)(F)F)cc1	-15.5% (inactive)
CCn1c(=O)c(C(=O)Nc2ccccc2Br)c(O)c2ccccc21	-20.9% (inactive)
CC(=O)Nc1ccc(N2C(=O)C3C4C=CC(CC4)C3C2=O)cc1 (configuration not stated)	-14% (inactive)
COc1ccccc1OCCCCOc1c(C)cccc1C	27.1% (inactive)

Structure (SMILES)	inhibition
CCOC(=O)C(=O)C1CCc2c([nH]c3ccc(C)cc23)C1=O (configuration not stated)	-0.5% (inactive)
O=c1[nH]c(=O)n(-c2ccc(Cl)cc2)c(O)c1/C=C1/C=CC=N1	37.9% (inactive)
CCOC(=O)c1c(NC(=O)c2ccccc2C)sc(C(=O)Nc2ccccc2OC)c1C	-2.4% (inactive)
CCCOC(=O)c1ccc(NC(=O)c2ccc(OCc3ccccc3)cc2)cc1	109% (active)
COc1ccc(N2C(=O)c3cccc4cccc(c34)C2=O)cc1OC	7.9% (inactive)
Cc1ccc(S(=O)(=O)NCCNS(C)(=O)=O)cc1[N+](=O)[O-]	-9.6% (inactive)
CCCOC(=O)c1ccc(N=Cc2ccc([N+](=O)[O-])cc2)cc1	3.4% (inactive)
COc1ccc(N2C(=O)C3C(C2=O)C2C=CC3C23CC3)cc1 (configuration not stated)	-13% (inactive)
COc1cccc(C2/C(=C(\O)c3ccc(Cl)cc3)C(=O)C(=O)N2c2cccnc2)c1 (configuration not stated)	-0.3% (inactive)
O=C1NC(=S)N(c2ccc(Cl)cc2)C(=O)/C1=C/c1ccc(-c2ccccc2C(=O)O)o1	95.3% (active)
Cc1cc(C(=O)N/N=C/c2ccc(Br)c([N+](=O)[O-])c2)n[nH]1	-1.6% (inactive)
O=C(Nc1c(Cl)cccc1Cl)c1ccc(Cl)c(Cl)c1	-2% (inactive)
COC(=O)C1=C(C)N=c2s/c(=C\c3cc(OC)c(OC)cc3[N+](=O)[O-])c(=O)n2C1c1ccccc1 (configuration not stated)	-6% (inactive)
CC(=O)c1sc(NC(=O)c2cc(Cl)ccc2[N+](=O)[O-])nc1C	4.8% (inactive)
O=C1N=c2ccc(I)cc2=C1c1[nH]c(=S)[nH]c1O	-37.4% (inactive)
Cc1cc(C)cc(OCCCCNC(C)(C)C)c1	-33.4% (inactive)
Cc1onc(-c2c(Cl)cccc2Cl)c1C(=O)Nc1sc2c(c1C(N)=O)CCCC2	-46.5% (inactive)
COc1ccc(C2=C/C(=C/c3cccc(OC)c3OC(C)=O)C(=O)O2)cc1	2.4% (inactive)
Cc1nc2cc(-c3ccc(Br)cc3)[nH]n2c(=O)c1C	10.2% (inactive)
O=C(NCCN1CCOCC1)c1cc2nc(-c3ccc([N+](=O)[O-])cc3)cc(C(F)(F)F)n2n1	-23.4% (inactive)
CCOC(=O)c1c(NC(=O)C23CC4CC(CC(C4)C2)C3)sc(C(=O)Nc2ccccc2OC)c1C	120% (active)
CCOC(=O)c1c(NC(=O)c2ccccc2OC)sc(C(=O)Nc2ccccc2F)c1C	-11.7% (inactive)
O=C1S/C(=C/c2ccc(-c3ccc(Cl)cc3Cl)o2)C(=O)N1c1ccccc1	-7.5% (inactive)
